Data published in PubChem BioAssay AID1159580 (chemical genetic matrix, 2015).
In all, about 5,500 compounds went through this assay and about 2,000 (36%) were called active. Roughly 18% stayed inconclusive and do not appear here. Rule as the data show it: active = normalized growth mostly below about 0.91 (no sharp cut-off); inconclusive = no clear call, values can overlap the other calls; inactive = mostly above about 0.92. The list shows a part of the results.

Test: chemical genetic growth profiling, strain panel (AID 1159580);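 also: tested at 20 µM; growth read once vehicle control cultures reached saturation at 30 °C; 1 = growth at the plate median or of vehicle wells; lower values mean less growth of the strain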
Conditions: growth OD

Measured: normalized growth

CC12CCC(CC1)C(C)(C)O2
inactive: S. cerevisiae deletion strains, locus YJL187C, strain SWE1 (second series), stronger effect = lower value 1 | S. cerevisiae deletion strains, locus YJL187C, strain SWE1, stronger effect = lower value 0.989 | S. cerevisiae deletion strains, locus YJR043C, strain POL32, stronger effect = lower value 0.989 | S. cerevisiae deletion strains, locus YJR066W, strain TOR1, stronger effect = lower value 0.94 | S. cerevisiae deletion strains, locus YKL009W, strain mrt4, stronger effect = lower value 1.03 | S. cerevisiae deletion strains, locus YKL068W, stronger effect = lower value 1.01 | S. cerevisiae deletion strains, locus YKL085W, strain MDH1 (second series), stronger effect = lower value 1.01 | S. cerevisiae deletion strains, locus YKL085W, strain MDH1, stronger effect = lower value 1.01 | S. cerevisiae deletion strains, locus YKL160W, strain elf1, stronger effect = lower value 1 | S. cerevisiae deletion strains, locus YKR001C, strain vps1, stronger effect = lower value 1.01 | S. cerevisiae deletion strains, locus YKR026C, strain gcn3, stronger effect = lower value 0.977 | S. cerevisiae deletion strains, locus YKR091W, strain srl3, stronger effect = lower value 0.993 | S. cerevisiae deletion strains, locus YLL001W, strain dnm1, stronger effect = lower value 0.985 | S. cerevisiae deletion strains, locus YLL026W, stronger effect = lower value 0.977 | S. cerevisiae deletion strains, locus YLL041C, strain sdh2, stronger effect = lower value 0.974 | S. cerevisiae deletion strains, locus YLR027C, strain aat2, stronger effect = lower value 0.97 | S. cerevisiae deletion strains, locus YLR039C, strain RIC1, stronger effect = lower value 1.01 | S. cerevisiae deletion strains, locus YLR058C, strain SHM2, stronger effect = lower value 1.01 | S. cerevisiae deletion strains, locus YLR102C, strain apc9, stronger effect = lower value 1.01 | S. cerevisiae deletion strains, locus YLR113W, strain HOG1, stronger effect = lower value 0.994 | S. cerevisiae deletion strains, locus YLR221C, strain rsa3, stronger effect = lower value 0.98 | S. cerevisiae deletion strains, locus YLR258W, strain gsy2, stronger effect = lower value 0.976 | S. cerevisiae deletion strains, locus YLR262C, strain YPT6 (second series), stronger effect = lower value 1.03 | S. cerevisiae deletion strains, locus YLR262C, strain YPT6, stronger effect = lower value 1 | S. cerevisiae deletion strains, locus YLR268W, strain sec22, stronger effect = lower value 0.994 | S. cerevisiae deletion strains, locus YLR320W, strain mms22, stronger effect = lower value 0.994 | S. cerevisiae deletion strains, locus YLR330W, strain CHS5, stronger effect = lower value 1.01 | S. cerevisiae deletion strains, locus YLR342W, strain FKS1 (second series), stronger effect = lower value 1.04 | S. cerevisiae deletion strains, locus YLR342W, strain FKS1, stronger effect = lower value 0.974 | S. cerevisiae deletion strains, locus YLR357W, strain rsc2, stronger effect = lower value 0.932 | S. cerevisiae deletion strains, locus YLR370C, strain arc18, stronger effect = lower value 0.972 | S. cerevisiae deletion strains, locus YLR371W, strain rom2, stronger effect = lower value 1.02 | S. cerevisiae deletion strains, locus YLR384C, strain iki3, stronger effect = lower value 0.974 | S. cerevisiae deletion strains, locus YLR418C, strain cdc73, stronger effect = lower value 1.05 | S. cerevisiae deletion strains, locus YML016C, strain PPZ1, stronger effect = lower value 1.01 | S. cerevisiae deletion strains, locus YML032C, strain rad52, stronger effect = lower value 1.02 | S. cerevisiae deletion strains, locus YML120C, strain ndi1, stronger effect = lower value 0.988 | S. cerevisiae deletion strains, locus YML124C, strain tub3, stronger effect = lower value 1.02 | S. cerevisiae deletion strains, locus YMR058W, strain fet3, stronger effect = lower value 0.98 | S. cerevisiae deletion strains, locus YMR078C, strain ctf18, stronger effect = lower value 1.01 | S. cerevisiae deletion strains, locus YMR125W, strain sto1, stronger effect = lower value 0.977 | S. cerevisiae deletion strains, locus YMR129W, stronger effect = lower value 0.992 | S. cerevisiae deletion strains, locus YMR205C, strain PFK2, stronger effect = lower value 0.99 | S. cerevisiae deletion strains, locus YMR223W, strain ubp8, stronger effect = lower value 1.03 | S. cerevisiae deletion strains, locus YMR231W, strain pep5, stronger effect = lower value 0.957 | S. cerevisiae deletion strains, locus YMR307W, strain GAS1, stronger effect = lower value 0.998 | S. cerevisiae deletion strains, locus YNL067W, strain RPL9B, stronger effect = lower value 1 | S. cerevisiae deletion strains, locus YNL071W, strain lat1, stronger effect = lower value 0.984 | S. cerevisiae deletion strains, locus YNL183C, strain NPR1, stronger effect = lower value 0.907 | S. cerevisiae deletion strains, locus YNL209W, strain ssb2, stronger effect = lower value 0.98 | S. cerevisiae deletion strains, locus YNL233W, strain BNI4, stronger effect = lower value 1.01 | S. cerevisiae deletion strains, locus YNL248C, strain rpa49, stronger effect = lower value 0.978 | S. cerevisiae deletion strains, locus YNL250W, strain rad50, stronger effect = lower value 0.99 | S. cerevisiae deletion strains, locus YNL271C, strain bni1, stronger effect = lower value 1.01 | S. cerevisiae deletion strains, locus YNL298W, strain CLA4, stronger effect = lower value 1.02 | S. cerevisiae deletion strains, locus YNL307C, strain MCK1, stronger effect = lower value 1.01 | S. cerevisiae deletion strains, locus YNL322C, strain KRE1 (second series), stronger effect = lower value 0.967 | S. cerevisiae deletion strains, locus YNR049C, strain mso1, stronger effect = lower value 0.983 | S. cerevisiae deletion strains, locus YNR052C, strain pop2, stronger effect = lower value 1.01 | S. cerevisiae deletion strains, locus YOL012C, strain htz1 0.871 | S. cerevisiae deletion strains, locus YOL147C, strain pex11, stronger effect = lower value 1.01 | S. cerevisiae deletion strains, locus YOR001W, strain rrp6, stronger effect = lower value 0.98 | S. cerevisiae deletion strains, locus YOR061W, strain CKA2, stronger effect = lower value 1.01 | S. cerevisiae deletion strains, locus YOR069W, strain VPS5, stronger effect = lower value 1 | S. cerevisiae deletion strains, locus YOR070C, strain gyp1, stronger effect = lower value 0.971 | S. cerevisiae deletion strains, locus YOR080W, strain dia2, stronger effect = lower value 0.975 | S. cerevisiae deletion strains, locus YOR083W, strain WHI5, stronger effect = lower value 0.992 | S. cerevisiae deletion strains, locus YOR106W, strain vam3, stronger effect = lower value 0.954 | S. cerevisiae deletion strains, locus YOR136W, strain idh2, stronger effect = lower value 1 | S. cerevisiae deletion strains, locus YOR144C, strain elg1, stronger effect = lower value 1.01 | S. cerevisiae deletion strains, locus YOR184W, strain ser1, stronger effect = lower value 1 | S. cerevisiae deletion strains, locus YOR231W, strain MKK1, stronger effect = lower value 1.01 | S. cerevisiae deletion strains, locus YOR265W, strain rbl2, stronger effect = lower value 0.999 | S. cerevisiae deletion strains, locus YOR270C, strain vph1, stronger effect = lower value 1.02 | S. cerevisiae deletion strains, locus YOR290C, strain snf2, stronger effect = lower value 0.979 | S. cerevisiae deletion strains, locus YOR316C, strain cot1, stronger effect = lower value 1.02 | S. cerevisiae deletion strains, locus YPL051W, strain arl3, stronger effect = lower value 0.973 | S. cerevisiae deletion strains, locus YPL055C, strain LGE1, stronger effect = lower value 1.02 | S. cerevisiae deletion strains, locus YPL078C, strain atp4, stronger effect = lower value 0.995 | S. cerevisiae deletion strains, locus YPL106C, strain sse1, stronger effect = lower value 0.978 | S. cerevisiae deletion strains, locus YPL240C, strain hsp82, stronger effect = lower value 0.968 | S. cerevisiae deletion strains, locus YPL256C, strain CLN2, stronger effect = lower value 0.977 | S. cerevisiae deletion strains, locus YPR119W, strain clb2, stronger effect = lower value 1.02 | S. cerevisiae deletion strains, locus YPR141C, strain kar3, stronger effect = lower value 1.03 | S. cerevisiae deletion strains, locus YPR163C, strain tif3, stronger effect = lower value 1.02 | S. cerevisiae deletion strains, locus YPR167C, strain met16, stronger effect = lower value 1.02 | S. cerevisiae deletion strains, strain wtn01, stronger effect = lower value 1.03 | S. cerevisiae strains, strain wild type, stronger effect = lower value 1.01
